High-throughput results as filed in PubChem BioAssay.
An excerpt weighted towards active compounds, which were near 2.2% of everything screened.
V-ATPase pHluor – regulators of yeast V-ATPase proton transport; response, % at 10 µM; S. cerevisiae, pHLuorin cytosolic pH fluorescence; AID 504577; 0.37% of 350,000 active; in the data active = response mostly above about 7.3%, no sharp cut-off; inactive = mostly below about 5.4%; note: actives read high
HTR2A ag – activates the mouse 5-HT2A serotonin receptor; 0.66% of 360,000 active; CHO-K1 mHTR2A beta-arrestin complementation, luminescence; percent of 30 µM serotonin response; activation, % at 7.6 µM;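 active = activation above a run cutoff, the mean activation of all tested compounds plus 3 SD, cut at about 14% in these data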
Granule exo inh – lytic granule exocytosis inhibition. TALL-104 LAMP-1 surface exposure, flow cytometry; cells stimulated with thapsigargin and PMA. inhibition, % at 10 µM. 0.66% of 360,000 active. AID 651702;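 active = inhibition above about 55%, limit read from the data; inconclusive = no clear call, values can overlap the other calls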
GASC-1 inh – human JMJD2C demethylase inhibition; GST-JMJD2C(1-420) H3K9me3 demethylation, DELFIA europium; inhibition, % at 2.35 µM; 0.069% of 330,000 active; AID 2099;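 active = more than half of a compound's replicate wells show inhibition beyond 50%, single wells judged on their own value; inconclusive = some, but no more than half, of replicates pass 50% inhibition; inactive = no replicate passes 50% inhibition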;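 note: signal counts dimethyl H3K9 product captured on neutravidin plate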
Target sequence (Q9H3R0 1-420 limits assumed): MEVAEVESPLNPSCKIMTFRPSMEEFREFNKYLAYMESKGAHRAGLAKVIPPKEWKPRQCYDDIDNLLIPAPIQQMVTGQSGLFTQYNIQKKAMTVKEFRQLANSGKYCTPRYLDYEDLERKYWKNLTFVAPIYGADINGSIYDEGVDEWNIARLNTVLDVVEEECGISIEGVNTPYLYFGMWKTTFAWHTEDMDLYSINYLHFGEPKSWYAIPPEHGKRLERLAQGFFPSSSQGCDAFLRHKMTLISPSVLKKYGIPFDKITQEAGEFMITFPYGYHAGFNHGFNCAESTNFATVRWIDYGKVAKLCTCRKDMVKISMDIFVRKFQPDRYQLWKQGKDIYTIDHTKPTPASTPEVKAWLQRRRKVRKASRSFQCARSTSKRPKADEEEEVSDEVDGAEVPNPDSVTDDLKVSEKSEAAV
MEX-5 binding – C. elegans MEX-5 TCR-2 RNA binding activity; 0.38% of 300,000 active; MEX-5/FITC-TCR2 RNA binding, fluorescence polarization; active compounds read low; Q9XUB2; activity score (negative = inhibition of binding), % at 10 µM;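 active = inhibition past about -25% in most replicates, and total fluorescence under double the plate's negative control median, limit read from the data; inconclusive = replicates evenly split on the limit, or fluorescence at least double controls; inactive = too little inhibition in most replicates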
VLA-4 inh – inhibition in a human VLA-4 binding assay. P13612. VLA-4 expressing cells, ligand binding flow cytometry. inhibition, % (about 7 µM as worked out from the volumes in the protocol). 0.2% of 330,000 active. AID 2557; in the data active = inhibition above about 50%
VATPase regulator – yeast V-ATPase proton transport regulation. shares compounds with V-ATPase pHluor. S. cerevisiae pHLuorin cytosolic pH. response, % at 10 µM. 2% of 980 active; in the data active = response above about 24%
Of the large screens only hits and unclear results are named; the others gave an inactive call (follow-up assays come after a bar, where shown).

CCc1noc(C)c1C(=O)N1CCN(S(=O)(=O)c2ccc(Cl)cc2)CC1	none (no result: MEX-5 binding)
CCOCC(=O)N1CCN(Cc2ccc3c(c2)OCO3)CC1	V-ATPase pHluor 9.3 | VATPase regulator inactive
CN(C)/C=C(\C(=O)c1ccccc1)c1nnnn1-c1ccc(F)cc1	V-ATPase pHluor 21 | VATPase regulator inactive
O=C(Nc1cccc(C(F)(F)F)c1)c1cc[n+]([O-])cc1	none
N=c1ncn(C2OC(CO)C(O)C2O)c2nc(Br)[nH]c12 (stereo not given)	none (no result: GASC-1 inh, MEX-5 binding, VLA-4 inh)
COCCC(=O)Nc1ccc2c(c1)CN(C(=O)CSC)CC2	none
COc1ccccc1N1CCN(C(=O)C2CCN(S(=O)(=O)c3ccc4c(c3)CC(C)N4C(=O)C3CC3)CC2)CC1 (stereo not given)	V-ATPase pHluor 14 | VATPase regulator inactive
O=C(COC(=O)CCN1C(=O)C2CC=CCC2C1=O)Nc1ccc(Cl)cc1F (stereo not given)	none (no result: MEX-5 binding)
CCCOc1cc(C)c(S(=O)(=O)NCc2cccs2)cc1C	none (no result: MEX-5 binding)
COc1ccc(CNS(=O)(=O)c2ccc(C3CNC(=O)C3)cc2)cc1 (stereo not given)	V-ATPase pHluor 12 | VATPase regulator inactive
CS(=O)(=O)N(Cc1nc(-c2ccc(F)cc2)no1)c1ccccc1Cl	none (no result: MEX-5 binding)
O=C(C1CC(=O)N(c2ccc3c(c2)OCCO3)C1)N1CCN(S(=O)(=O)c2ccc(F)cc2)CC1 (stereo not given)	none (no result: GASC-1 inh, MEX-5 binding, VLA-4 inh)
c1ccc(CSc2nnc(SCc3ccccn3)s2)nc1	V-ATPase pHluor 11.1 | VATPase regulator inactive
O=c1cc(-c2ccco2)nc(-c2cccs2)o1	V-ATPase pHluor 9.5 | VATPase regulator inactive
COCCNS(=O)(=O)c1cc(-c2nn(C)c(=O)c3ccccc23)ccc1C	none
O=C(c1cc(-c2ccccc2)nc2ccccc12)N1CCN(C2CCS(=O)(=O)C2)CC1 (stereo not given)	none (no result: MEX-5 binding)
COc1ccc(-c2nnc3c4ccccc4c(C)nn23)cc1S(=O)(=O)N1CCN(CCO)CC1	none
CCn1cc(CN2CCCC(CO)(Cc3cccc(Cl)c3)C2)cn1 (stereo not given)	V-ATPase pHluor 13 (no result: MEX-5 binding) | VATPase regulator inactive
Cc1ccc(NC(=O)CCC(=O)NNC(=O)c2ccccc2Cl)c(C)c1	V-ATPase pHluor 13 | VATPase regulator inactive
O=C(CN1CCc2ccccc2C1)Nc1ccccc1N1CCCCCC1	V-ATPase pHluor 16 | VATPase regulator inactive
Cc1ccnc(N2C(=O)c3ccccc3C2=O)c1	none
COc1ccc(CCN2C(=O)C3C4CC(C5C(C(N)=O)=NOC45)C3C2=O)cc1OC (stereo not given)	V-ATPase pHluor 15 | VATPase regulator inactive
COc1ccc(Cl)cc1NC(=S)NCCSc1ccc(C)cc1	V-ATPase pHluor 7.6 | VATPase regulator inactive
O=C(Nc1ccccc1N1CCOCC1)c1ccc([N+](=O)[O-])o1	V-ATPase pHluor 25 | VATPase regulator 90
O=C(NCCc1ccc(OC(F)F)cc1)C1CC(=O)N(c2ccc3c(c2)OCCO3)C1 (stereo not given)	none (no result: MEX-5 binding)
CCOc1ccccc1-n1c(SCC(=O)N(C(C)C)C(C)C)nnc1-c1cccnc1	V-ATPase pHluor 18 | VATPase regulator inactive
CC(C)C(=O)Nc1cc(-c2nc3ncccc3o2)ccc1Cl	none
COc1ccc(Br)c(C(=O)OCC(=O)NC2CCCCCCC2)c1	none (no result: GASC-1 inh, MEX-5 binding, VLA-4 inh)
CC(C)C(=O)Nc1ccc2c(c1)nc(CCN1CCCCC1)n2C	none
O=C(COCc1cc(-c2ccc3c(c2)OCO3)on1)N1CCN(c2cccc(C(F)(F)F)c2)CC1	none
COc1ccc2c(c1)C(c1ccc(C)o1)=NNC(c1cccnc1)=N2	V-ATPase pHluor 8.6 | VATPase regulator inactive
C#CCOCCOCCOCCNc1nc(N2CCN(C(=O)[C@H](CCC(=O)O)n3cc(CN)nn3)CC2)nc(N2CCN(C(=O)[C@H](CCCCN)n3cc([C@@H](N)CC(N)=O)nn3)CC2)n1	V-ATPase pHluor 7.9 (no result: MEX-5 binding) | VATPase regulator inactive
CCOC(=O)c1[nH]c2ccccc2c1NC(=O)c1nonc1C	none | VATPase regulator inactive
CCOc1cc(/C=C/C(=O)c2ccc3c(c2)OCCO3)ccc1OCC(=O)N(C)C	V-ATPase pHluor 15 | VATPase regulator inactive
COC(=O)c1ccc(C(=O)OC)c(NC(=O)C2CCCO2)c1 (stereo not given)	none
CCC(C)NC(=O)c1ccc2c(c1)N(Cc1ccccc1)C(=O)CS2 (stereo not given)	none (no result: MEX-5 binding)
O=C(Cc1ccc(NC(=O)C2CCCN(C(=O)C3CCCCC3)C2)cc1)Nc1cccc(C(=O)N2CCCC2)c1 (stereo not given)	none (no result: GASC-1 inh, MEX-5 binding, VLA-4 inh)
CN(Cc1ccccc1)C(=O)c1[nH]cnc1C(=O)NCC(=O)OCc1ccccc1	none
COc1ccc(C/C(C)=N/NC(=O)c2ccc(Cl)cc2)cc1	V-ATPase pHluor 105 | VATPase regulator inactive
O=C(C1CCCCC1)N1CCC(CO)(Cc2ccccc2Cl)CC1	V-ATPase pHluor 8.6 | VATPase regulator inactive
Cn1c(=O)c(-c2cc(Br)ccc2N)nc2ccccc21	none | VATPase regulator inactive
CCc1noc(C)c1C(=O)N1CCN(S(=O)(=O)c2cccs2)CC1	V-ATPase pHluor 7.1 | VATPase regulator inactive
Cc1ccc(C(=O)N2CCCC(CCC(=O)NCc3ccc(F)c(F)c3)C2)cn1 (stereo not given)	none (no result: VLA-4 inh)
Cc1cccc(CSc2nc3nc(C)cc(C)n3n2)c1	none
Cc1ccc(-c2nc(-c3ccncc3)no2)cc1	none
O=C(Cn1c(=O)oc2ccccc21)Nc1ccc(F)cc1	none
CC(=O)NC(CC(=O)OCC(=O)c1c(N)n(C)c(=O)n(C)c1=O)c1ccccc1 (stereo not given)	V-ATPase pHluor 11 | VATPase regulator inactive
COc1ccc(S(=O)(=O)N2CCN(Cc3c[nH]c4ccccc34)CC2)cc1	V-ATPase pHluor 7.8 | VATPase regulator inactive
CCOC(=O)NCc1ccc2[nH]c(C)cc2c1	V-ATPase pHluor 10.8 | VATPase regulator inactive
O=C(CCCN1C(=O)/C(=C/c2ccccc2Cl)SC1=S)NNC(=O)c1ccccc1Cl	V-ATPase pHluor 10 (no result: MEX-5 binding) | VATPase regulator inactive
OCCCn1c(-c2ccccc2)csc1=Nc1ccccc1	V-ATPase pHluor 8.0 | VATPase regulator inactive
N=C1/C(=C/c2cccn2Cc2ccc(F)cc2)C(=O)N=C2SC=CN12	V-ATPase pHluor 11 | VATPase regulator inactive
CCn1cc(Br)c(C(=O)Nc2nccs2)n1	V-ATPase pHluor 10 | VATPase regulator inactive
COc1ccc(N2CCN(C(=O)c3ccc(S(=O)(=O)N4CCCCCC4)cc3)CC2)cc1	V-ATPase pHluor 13 (no result: GASC-1 inh, MEX-5 binding, VLA-4 inh) | VATPase regulator inactive
Cc1c(NC(=O)COC(=O)C2(c3ccccc3F)CCCC2)c(=O)n(-c2ccccc2)n1C	V-ATPase pHluor 11 | VATPase regulator inactive
COc1ccc(N2CCN(C(=O)c3ccc(S(=O)(=O)N4CCCC4)cc3)CC2)cc1	none
